Experimental data taken from the supplement of paper PMC10849652.
About 8,800 targets were measured; listed, in parts, are those with a hit and a random draw of the rest. About 0.5% of all pairs of compound and target were hits.

compound: O=C(O)c1ccc2c(c1)nc(Nc1cccc(Cl)c1)c1ccncc12 [silmitasertib]; assay: log2 fold change, soluble protein after heating vs DMSO (PISA); higher = thermal stabilisation; K562 lysate, 10 uM; active = over 0.2 and 3.5 SD of the protein, either way, in both replicates (recomputed)
Outline: (§1)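 To prepare the extract, K562 pellets were dounce-homogenised in PBS pH 7.4 with 1 mM MgCl2, giving crude material at 1 mg/mL protein. This was treated with 10 μM compound for 30 min, then heated in aliquots for 3 min over 48°C-58°C before pooling and addition of NP-40 to 0.5% at 4°C. Centrifugation at 21,000xg for 90 min left soluble protein in the supernatant, which TMTpro 16plex LC-MS/MS quantified with equalised channel sums. Results are log-two fold changes in thermal stability compared with solvent controls, from duplicates.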

Sequence of UniProt O75865 (O75865 whole entry, looked up): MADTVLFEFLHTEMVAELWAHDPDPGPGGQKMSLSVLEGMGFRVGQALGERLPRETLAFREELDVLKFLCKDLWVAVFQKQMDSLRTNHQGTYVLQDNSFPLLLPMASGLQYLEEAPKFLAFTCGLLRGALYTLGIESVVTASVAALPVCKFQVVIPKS
Sequence of UniProt P22314 (P22314 whole entry, looked up): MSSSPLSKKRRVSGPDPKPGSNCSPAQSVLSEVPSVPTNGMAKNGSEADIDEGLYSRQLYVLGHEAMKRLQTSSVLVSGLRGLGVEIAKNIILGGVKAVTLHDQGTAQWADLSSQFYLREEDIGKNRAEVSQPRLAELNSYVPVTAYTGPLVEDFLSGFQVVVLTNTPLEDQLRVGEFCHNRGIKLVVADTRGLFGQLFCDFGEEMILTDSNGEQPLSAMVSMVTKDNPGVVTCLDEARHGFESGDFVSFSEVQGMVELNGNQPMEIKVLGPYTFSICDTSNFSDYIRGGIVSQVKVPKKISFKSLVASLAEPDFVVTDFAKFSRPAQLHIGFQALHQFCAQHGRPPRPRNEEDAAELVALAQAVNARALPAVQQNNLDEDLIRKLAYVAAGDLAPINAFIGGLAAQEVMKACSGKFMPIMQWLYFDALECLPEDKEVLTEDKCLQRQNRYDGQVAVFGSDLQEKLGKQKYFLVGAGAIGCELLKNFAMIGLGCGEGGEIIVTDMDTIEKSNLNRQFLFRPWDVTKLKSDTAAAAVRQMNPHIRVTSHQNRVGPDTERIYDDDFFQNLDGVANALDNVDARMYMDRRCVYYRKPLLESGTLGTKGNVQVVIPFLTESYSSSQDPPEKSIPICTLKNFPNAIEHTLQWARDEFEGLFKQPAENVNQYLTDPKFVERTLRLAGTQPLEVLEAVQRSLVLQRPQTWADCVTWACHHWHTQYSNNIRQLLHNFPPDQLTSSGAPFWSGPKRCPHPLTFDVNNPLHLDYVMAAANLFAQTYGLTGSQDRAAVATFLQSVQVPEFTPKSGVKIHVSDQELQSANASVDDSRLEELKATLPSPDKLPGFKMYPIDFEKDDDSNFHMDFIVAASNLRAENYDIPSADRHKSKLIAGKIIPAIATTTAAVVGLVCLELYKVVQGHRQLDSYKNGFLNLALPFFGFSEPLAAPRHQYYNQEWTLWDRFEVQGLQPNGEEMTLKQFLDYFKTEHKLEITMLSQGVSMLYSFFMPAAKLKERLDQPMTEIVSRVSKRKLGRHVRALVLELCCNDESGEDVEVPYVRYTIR
Sequence of UniProt Q5U3C3 (Q5U3C3 whole entry, looked up): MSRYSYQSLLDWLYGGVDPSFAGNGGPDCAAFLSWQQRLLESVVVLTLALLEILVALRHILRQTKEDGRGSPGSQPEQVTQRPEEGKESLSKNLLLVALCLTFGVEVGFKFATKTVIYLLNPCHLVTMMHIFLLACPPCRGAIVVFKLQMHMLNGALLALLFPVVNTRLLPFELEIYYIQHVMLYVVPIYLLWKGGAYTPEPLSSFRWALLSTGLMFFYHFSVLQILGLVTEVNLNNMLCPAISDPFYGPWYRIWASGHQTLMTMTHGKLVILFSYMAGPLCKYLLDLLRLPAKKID
Sequence of UniProt P48553 (P48553 whole entry, looked up): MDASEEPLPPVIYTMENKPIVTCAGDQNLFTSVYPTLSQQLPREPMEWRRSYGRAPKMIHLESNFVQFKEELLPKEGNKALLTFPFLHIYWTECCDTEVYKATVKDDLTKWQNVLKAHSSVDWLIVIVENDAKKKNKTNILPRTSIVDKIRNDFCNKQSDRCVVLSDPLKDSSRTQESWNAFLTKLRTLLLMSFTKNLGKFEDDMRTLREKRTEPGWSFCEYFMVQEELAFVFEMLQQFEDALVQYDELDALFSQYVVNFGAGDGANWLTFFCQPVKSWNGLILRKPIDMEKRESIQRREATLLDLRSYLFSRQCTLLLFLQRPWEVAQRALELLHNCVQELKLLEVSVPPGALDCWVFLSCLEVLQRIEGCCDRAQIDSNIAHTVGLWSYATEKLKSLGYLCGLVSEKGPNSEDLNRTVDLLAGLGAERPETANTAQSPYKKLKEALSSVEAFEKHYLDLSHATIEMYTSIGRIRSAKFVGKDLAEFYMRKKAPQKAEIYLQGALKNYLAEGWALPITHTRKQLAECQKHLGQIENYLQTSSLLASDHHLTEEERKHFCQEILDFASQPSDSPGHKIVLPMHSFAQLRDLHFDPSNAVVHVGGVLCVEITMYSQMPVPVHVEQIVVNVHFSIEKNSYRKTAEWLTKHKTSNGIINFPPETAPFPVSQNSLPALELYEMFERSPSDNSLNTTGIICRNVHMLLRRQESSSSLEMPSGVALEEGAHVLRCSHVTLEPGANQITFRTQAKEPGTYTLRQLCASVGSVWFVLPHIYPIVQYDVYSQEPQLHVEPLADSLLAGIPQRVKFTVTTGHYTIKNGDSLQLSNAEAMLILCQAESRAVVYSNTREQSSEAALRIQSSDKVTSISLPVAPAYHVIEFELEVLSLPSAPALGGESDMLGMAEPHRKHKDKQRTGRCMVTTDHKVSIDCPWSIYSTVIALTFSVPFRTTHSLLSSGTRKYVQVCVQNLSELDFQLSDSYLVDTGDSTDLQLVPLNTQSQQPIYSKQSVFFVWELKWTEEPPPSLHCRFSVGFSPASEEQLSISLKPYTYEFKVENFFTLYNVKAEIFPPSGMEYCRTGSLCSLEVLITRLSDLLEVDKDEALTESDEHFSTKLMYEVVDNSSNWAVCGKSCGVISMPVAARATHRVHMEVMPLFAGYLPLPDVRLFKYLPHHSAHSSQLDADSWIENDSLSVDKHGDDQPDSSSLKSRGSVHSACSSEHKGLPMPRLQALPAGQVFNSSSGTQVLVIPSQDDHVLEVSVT
Sequence of UniProt Q99081 (Q99081 whole entry, looked up): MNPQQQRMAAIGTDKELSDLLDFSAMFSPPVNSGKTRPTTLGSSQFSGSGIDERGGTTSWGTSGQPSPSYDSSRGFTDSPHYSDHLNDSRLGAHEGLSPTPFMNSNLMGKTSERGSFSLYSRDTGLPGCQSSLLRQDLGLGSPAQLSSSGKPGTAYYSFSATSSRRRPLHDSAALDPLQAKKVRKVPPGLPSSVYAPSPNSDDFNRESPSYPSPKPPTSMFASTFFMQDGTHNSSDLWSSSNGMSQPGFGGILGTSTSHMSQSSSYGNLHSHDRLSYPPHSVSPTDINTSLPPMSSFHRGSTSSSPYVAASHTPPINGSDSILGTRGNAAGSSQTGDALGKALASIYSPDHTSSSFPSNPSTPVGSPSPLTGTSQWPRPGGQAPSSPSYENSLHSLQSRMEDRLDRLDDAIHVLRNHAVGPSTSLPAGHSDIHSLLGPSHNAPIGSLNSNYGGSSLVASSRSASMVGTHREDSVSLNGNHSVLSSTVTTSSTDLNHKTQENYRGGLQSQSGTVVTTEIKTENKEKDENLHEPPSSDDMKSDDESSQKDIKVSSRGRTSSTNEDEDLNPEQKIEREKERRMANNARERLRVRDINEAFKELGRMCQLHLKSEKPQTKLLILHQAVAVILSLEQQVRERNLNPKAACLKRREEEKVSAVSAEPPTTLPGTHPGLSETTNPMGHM
Sequence of UniProt Q8N511 (Q8N511 whole entry, looked up): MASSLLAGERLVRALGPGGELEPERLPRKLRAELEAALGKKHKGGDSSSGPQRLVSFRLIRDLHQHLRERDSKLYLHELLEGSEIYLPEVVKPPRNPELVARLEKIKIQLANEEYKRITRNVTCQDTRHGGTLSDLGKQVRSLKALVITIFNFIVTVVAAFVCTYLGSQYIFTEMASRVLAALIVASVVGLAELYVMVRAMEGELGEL
Sequence of UniProt Q96K49 (Q96K49 whole entry, looked up): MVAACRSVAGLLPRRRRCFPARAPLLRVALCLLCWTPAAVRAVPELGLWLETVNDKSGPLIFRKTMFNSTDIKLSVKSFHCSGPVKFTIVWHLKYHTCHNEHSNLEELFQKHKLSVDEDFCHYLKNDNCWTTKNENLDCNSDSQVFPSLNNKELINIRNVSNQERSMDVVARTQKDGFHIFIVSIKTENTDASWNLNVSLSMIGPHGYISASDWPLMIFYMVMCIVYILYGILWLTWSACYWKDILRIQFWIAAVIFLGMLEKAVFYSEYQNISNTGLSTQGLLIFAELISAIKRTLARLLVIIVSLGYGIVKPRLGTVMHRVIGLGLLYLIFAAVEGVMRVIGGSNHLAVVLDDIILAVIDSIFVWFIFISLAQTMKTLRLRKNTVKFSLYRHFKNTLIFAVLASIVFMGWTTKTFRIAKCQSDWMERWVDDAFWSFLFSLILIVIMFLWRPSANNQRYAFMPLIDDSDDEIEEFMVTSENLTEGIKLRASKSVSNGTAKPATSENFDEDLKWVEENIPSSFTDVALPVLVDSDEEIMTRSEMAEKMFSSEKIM
Sequence of UniProt Q53H54 (Q53H54 whole entry, looked up): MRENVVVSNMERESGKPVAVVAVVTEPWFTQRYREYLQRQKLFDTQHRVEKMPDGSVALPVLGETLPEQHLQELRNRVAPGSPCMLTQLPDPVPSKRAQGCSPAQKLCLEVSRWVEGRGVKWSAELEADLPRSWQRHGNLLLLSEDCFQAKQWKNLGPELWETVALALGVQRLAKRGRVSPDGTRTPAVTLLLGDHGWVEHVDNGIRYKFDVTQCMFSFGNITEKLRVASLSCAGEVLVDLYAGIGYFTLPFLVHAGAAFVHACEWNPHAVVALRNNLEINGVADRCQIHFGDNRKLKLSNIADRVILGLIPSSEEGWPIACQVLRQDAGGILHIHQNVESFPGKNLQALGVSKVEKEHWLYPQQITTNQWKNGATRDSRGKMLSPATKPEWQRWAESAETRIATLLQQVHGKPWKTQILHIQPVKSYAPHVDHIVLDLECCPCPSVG
Sequence of UniProt Q96BS2 (Q96BS2 whole entry, looked up): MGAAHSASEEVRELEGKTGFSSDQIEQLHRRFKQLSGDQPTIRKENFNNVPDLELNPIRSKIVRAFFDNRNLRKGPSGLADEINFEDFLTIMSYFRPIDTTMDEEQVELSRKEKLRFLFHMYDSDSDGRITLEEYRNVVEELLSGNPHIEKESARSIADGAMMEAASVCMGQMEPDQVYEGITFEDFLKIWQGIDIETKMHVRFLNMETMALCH

log2 fold change, inactive:
TUBGCP4 (UniProt Q9UGJ1) 0.003
TTI2 (UniProt Q6NXR4) 0.015
TMEM164 (UniProt Q5U3C3) -0.079
TRIM33 isoform 2 (UniProt Q9UPN9) -0.026
TCF12 isoform 3 (UniProt Q99081) -0.024
TOPBP1 (UniProt Q92547) 0.019
TMEM87B (UniProt Q96K49) 0.026
UBA1 (UniProt P22314) 0.01
TESC (UniProt Q96BS2) 0.103
TMEM199 (UniProt Q8N511) -0.017
TRAPPC10 (UniProt P48553) 0.005
TK1 (UniProt K7ERV3) 0.01
TPP2 (UniProt P29144) 0.02
TRMT12 (UniProt Q53H54) -0.039
TRAPPC6A isoform 2 (UniProt O75865) 0.013
TTC4 (UniProt O95801) 0.022

compound: O=C1NC(=O)C(c2cnc3ccccn23)=C1c1cn2c3c(cc(F)cc13)CN(C(=O)N1CCCCC1)CC2; assay: as above
Outline: as §1

log2 fold change, inactive:
TLK2 isoform 2 (UniProt Q86UE8) 0.118
UBXN10 (UniProt Q96LJ8) -0.002
TTK (UniProt P33981) -0.03
TUBB3 (UniProt Q13509) 0.006
TRAF2 isoform 2 (UniProt Q12933) 0.031
TNIK (UniProt C9J338) 0.006
TUBGCP3 (UniProt Q96CW5) 0.019
TPST2 (UniProt O60704) -0.048
TRIP12 isoform 2 (UniProt Q14669) 0.005
TNKS (UniProt O95271) -0.001
TUBA3C (UniProt P0DPH7) -0.008
TMEM161B (UniProt Q8NDZ6) 0.019
TMEM70 (UniProt Q9BUB7) -0.108
THOC5 (UniProt Q13769) 0.008
TPM4 isoform 2 (UniProt P67936) -0.014
TOR3A (UniProt Q9H497) -0.016
TFAP4 (UniProt Q01664) 0.01
UBXN6 (UniProt Q9BZV1) -0.026
TRA2A (UniProt Q13595) 0.005
TRIM25 (UniProt Q14258) -0.018
UCHL5 isoform 3 (UniProt Q9Y5K5) -0.009
TLK1 isoform 2 (UniProt Q9UKI8) 0.156
TIMM44 (UniProt O43615) 0.029
TUBGCP4 (UniProt Q9UGJ1) 0.02
TTI2 (UniProt Q6NXR4) 0.034
TMEM164 (UniProt Q5U3C3) 0.274
TRIM33 isoform 2 (UniProt Q9UPN9) -0.04
TCF12 isoform 3 (UniProt Q99081) -0.004
TOPBP1 (UniProt Q92547) -0.074
TMEM87B (UniProt Q96K49) -0.037
UBA1 (UniProt P22314) -0.003
TESC (UniProt Q96BS2) -0.014
TMEM199 (UniProt Q8N511) -0.005
TRAPPC10 (UniProt P48553) 0.049
TK1 (UniProt K7ERV3) -0.014
TPP2 (UniProt P29144) -0.011
TRMT12 (UniProt Q53H54) -0.043
TRAPPC6A isoform 2 (UniProt O75865) -0.002
TTC4 (UniProt O95801) -0.009

compound: c1cn2cc(-c3ccc4cn[nH]c4c3)nc(Nc3ccc(N4CCOCC4)cc3)c2n1 [entospletinib]; assay: as above
Outline: as §1

log2 fold change, inactive:
TLK2 isoform 2 (UniProt Q86UE8) -0.135
UBXN10 (UniProt Q96LJ8) 0
TTK (UniProt P33981) -0.039
TUBB3 (UniProt Q13509) -0.002
TRAF2 isoform 2 (UniProt Q12933) 0.005
TNIK (UniProt C9J338) -0.049
TUBGCP3 (UniProt Q96CW5) -0.003
TPST2 (UniProt O60704) 0.016
TRIP12 isoform 2 (UniProt Q14669) -0.002
TNKS (UniProt O95271) -0.085
TUBA3C (UniProt P0DPH7) -0.007
TMEM161B (UniProt Q8NDZ6) -0.026
TMEM70 (UniProt Q9BUB7) 0.015
THOC5 (UniProt Q13769) -0.009
TPM4 isoform 2 (UniProt P67936) 0.02
TOR3A (UniProt Q9H497) 0.02
TFAP4 (UniProt Q01664) -0.086
UBXN6 (UniProt Q9BZV1) -0.009
TRA2A (UniProt Q13595) -0.102
TRIM25 (UniProt Q14258) 0.011
UCHL5 isoform 3 (UniProt Q9Y5K5) -0.003
TLK1 isoform 2 (UniProt Q9UKI8) 0.04
TIMM44 (UniProt O43615) -0.026
TUBGCP4 (UniProt Q9UGJ1) 0.038
TTI2 (UniProt Q6NXR4) 0.005
TMEM164 (UniProt Q5U3C3) 0.059
TRIM33 isoform 2 (UniProt Q9UPN9) -0.024
TCF12 isoform 3 (UniProt Q99081) 0.006
TOPBP1 (UniProt Q92547) 0.028
TMEM87B (UniProt Q96K49) -0.097
UBA1 (UniProt P22314) 0.02
TESC (UniProt Q96BS2) -0.111
TMEM199 (UniProt Q8N511) 0.008
TRAPPC10 (UniProt P48553) 0
TK1 (UniProt K7ERV3) -0.013
TPP2 (UniProt P29144) 0.003
TRMT12 (UniProt Q53H54) -0.125
TRAPPC6A isoform 2 (UniProt O75865) -0.157
TTC4 (UniProt O95801) 0
